Reference: the supplement of paper PMC9694430

Columns and labels:
Test in all cases: thermal shift delta Tm vs DMSO control; higher = stronger stabilization (binding)
Details in all cases: 12.5 µM; protein concentration 2 µM
LOC_OS02G45750-cb003 = tested on: LOC_OS02G45750-cb003
Method in brief: (§1)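 The melting temperature shift given here is a triplicate mean, measured against protein that received only DMSO. Melting temperatures came from Boltzmann fits of differential scanning fluorimetry data on E. coli-expressed, purified rice kinase domain constructs. Each 19.5 μl well contained 2 μM kinase, 100 mM potassium phosphate pH 7.5, 150 mM NaCl, 10% glycerol, 5 × SYPRO Orange and compound in DMSO. Plates were scanned from 25°C to 95°C at 0.05°C/s.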

LOC_OS02G54510-cb004 = tested on: LOC_OS02G54510-cb004
Method in brief: as §1

LOC_OS03G04050-cb001 = tested on: LOC_OS03G04050-cb001
Method in brief: as §1

LOC_OS03G12390-cb001 = tested on: LOC_OS03G12390-cb001
Method in brief: as §1

LOC_OS03G27990-cb004 = tested on: LOC_OS03G27990-cb004
Method in brief: as §1

LOC_OS03G50450-cb001 = tested on: LOC_OS03G50450-cb001
Method in brief: as §1

LOC_OS03G50810-cb003 = tested on: LOC_OS03G50810-cb003
Method in brief: as §1

LOC_OS04G35114-cb001 = tested on: LOC_OS04G35114-cb001
Method in brief: as §1

LOC_OS04G38480-cb003 = tested on: T1, LOC_OS04G38480-cb003
T1 sequence (whole entry): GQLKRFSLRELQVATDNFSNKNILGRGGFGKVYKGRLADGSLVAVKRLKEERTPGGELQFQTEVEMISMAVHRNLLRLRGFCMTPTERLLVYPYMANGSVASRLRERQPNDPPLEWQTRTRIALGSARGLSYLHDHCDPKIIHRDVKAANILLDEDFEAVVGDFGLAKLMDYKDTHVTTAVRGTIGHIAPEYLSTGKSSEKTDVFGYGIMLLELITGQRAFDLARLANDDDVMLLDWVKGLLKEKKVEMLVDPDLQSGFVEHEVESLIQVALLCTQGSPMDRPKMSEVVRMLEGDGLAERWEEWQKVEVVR
Method in brief: as §1

LOC_OS04G41100-cb001 = tested on: T2, LOC_OS04G41100-cb001
T2 sequence (whole entry): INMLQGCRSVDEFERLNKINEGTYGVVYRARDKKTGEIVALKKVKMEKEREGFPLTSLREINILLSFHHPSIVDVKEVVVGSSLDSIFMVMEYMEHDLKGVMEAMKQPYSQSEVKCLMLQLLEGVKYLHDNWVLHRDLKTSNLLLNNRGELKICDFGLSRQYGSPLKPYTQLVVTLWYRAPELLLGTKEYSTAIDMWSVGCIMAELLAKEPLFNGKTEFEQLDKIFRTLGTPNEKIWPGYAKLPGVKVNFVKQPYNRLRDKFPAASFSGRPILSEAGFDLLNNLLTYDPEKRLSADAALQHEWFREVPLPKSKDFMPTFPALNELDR
Method in brief: as §1

LOC_OS04G57630-cb004 = tested on: LOC_OS04G57630-cb004
Method in brief: as §1

LOC_OS05G07850-cb002 = tested on: LOC_OS05G07850-cb002
Method in brief: as §1

LOC_OS05G16824-cb004 = tested on: LOC_OS05G16824-cb004
Method in brief: as §1

LOC_OS05G28520-cb001 = tested on: LOC_OS05G28520-cb001
Method in brief: as §1

LOC_OS05G30820-cb001 = tested on: LOC_OS05G30820-cb001
Method in brief: as §1

LOC_OS05G43570-cb004 = tested on: LOC_OS05G43570-cb004
Method in brief: as §1

LOC_OS06G16330-cb003 = tested on: LOC_OS06G16330-cb003
Method in brief: as §1

LOC_OS06G22820-cb001 = tested on: T3, LOC_OS06G22820-cb001
T3 sequence (whole entry): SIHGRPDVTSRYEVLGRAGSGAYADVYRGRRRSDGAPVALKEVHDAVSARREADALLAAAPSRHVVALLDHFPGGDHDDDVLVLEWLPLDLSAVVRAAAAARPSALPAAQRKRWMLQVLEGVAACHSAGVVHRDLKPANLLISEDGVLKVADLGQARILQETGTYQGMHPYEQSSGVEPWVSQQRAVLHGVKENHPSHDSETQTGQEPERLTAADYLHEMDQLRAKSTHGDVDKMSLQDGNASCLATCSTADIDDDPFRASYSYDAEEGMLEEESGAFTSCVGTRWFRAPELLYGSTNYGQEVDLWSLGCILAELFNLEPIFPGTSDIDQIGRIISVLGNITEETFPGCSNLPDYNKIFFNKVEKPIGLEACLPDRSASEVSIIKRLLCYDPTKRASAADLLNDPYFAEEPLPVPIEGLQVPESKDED
Method in brief: as §1

LOC_OS07G06570-cb004 = tested on: LOC_OS07G06570-cb004
Method in brief: as §1

LOC_OS07G07230-cb001 = tested on: LOC_OS07G07230-cb001
Method in brief: as §1

LOC_OS06G16330-cb003, sequence (as listed by the source): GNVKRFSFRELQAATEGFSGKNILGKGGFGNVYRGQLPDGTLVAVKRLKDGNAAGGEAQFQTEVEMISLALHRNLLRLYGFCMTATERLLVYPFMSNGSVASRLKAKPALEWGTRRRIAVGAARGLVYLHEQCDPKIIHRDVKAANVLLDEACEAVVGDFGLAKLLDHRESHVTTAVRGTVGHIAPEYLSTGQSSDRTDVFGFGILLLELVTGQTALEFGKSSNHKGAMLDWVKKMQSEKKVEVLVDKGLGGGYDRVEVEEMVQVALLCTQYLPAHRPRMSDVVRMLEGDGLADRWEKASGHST

Compound	thermal shift delta Tm (LOC_OS02G45750-cb003) [°C]	thermal shift delta Tm (LOC_OS02G54510-cb004) [°C]	thermal shift delta Tm (LOC_OS03G04050-cb001) [°C]	thermal shift delta Tm (LOC_OS03G12390-cb001) [°C]	thermal shift delta Tm (LOC_OS03G27990-cb004) [°C]	thermal shift delta Tm (LOC_OS03G50450-cb001) [°C]	thermal shift delta Tm (LOC_OS03G50810-cb003) [°C]	thermal shift delta Tm (LOC_OS04G35114-cb001) [°C]	thermal shift delta Tm (LOC_OS04G38480-cb003) [°C]	thermal shift delta Tm (LOC_OS04G41100-cb001) [°C]	thermal shift delta Tm (LOC_OS04G57630-cb004) [°C]	thermal shift delta Tm (LOC_OS05G07850-cb002) [°C]	thermal shift delta Tm (LOC_OS05G16824-cb004) [°C]	thermal shift delta Tm (LOC_OS05G28520-cb001) [°C]	thermal shift delta Tm (LOC_OS05G30820-cb001) [°C]	thermal shift delta Tm (LOC_OS05G43570-cb004) [°C]	thermal shift delta Tm (LOC_OS06G16330-cb003) [°C]	thermal shift delta Tm (LOC_OS06G22820-cb001) [°C]	thermal shift delta Tm (LOC_OS07G06570-cb004) [°C]	thermal shift delta Tm (LOC_OS07G07230-cb001) [°C]
CCS(=O)(=O)Nc1ccc2c(c1)/C(=C(/Nc1ccc(CN3CCCCC3)cc1)c1ccccc1)C(=O)N2 [Hesperadin]	14.4	0.53	0.02	8.56	2.77	2.45	11.8	13.2	4.11	0.76	7.62	11.8	16.8	-0.02	2.48	0.56	13.1	0.6	0.84	-0.17
CN(C)CCOc1ccc(-c2nc(-c3ccncc3)c(-c3ccc4c(c3)CC/C4=N\O)[nH]2)cc1	0.22	0.08	0.13	-0.23	0.06	0.04	0.55	0.33	0.74	0.3	0.24	1.09	-2.35	-0.03	0.65	0.64	-0.3	0.47	0.49	0.18
CN1CCN(c2ccc(C(=O)Nc3n[nH]c4ccc(Cc5cc(F)cc(F)c5)cc34)c(NC3CCOCC3)c2)CC1 [Entrectinib (RXDX-101)]	8.16	1.58	0.06	2.99	0.44	0.86	7.06	7.44	2.7	0.77	2.05	10.2	5.23	3.71	0.38	0.47	8.44	0.27	0.88	0.63
Cn1ncc(Cl)c1-c1cc(C(=O)N[C@H](CN)Cc2ccc(F)c(F)c2)oc1Cl	1.04	-0.14	0.46	1.31	0.14	0.74	0.51	0.52	1.58	0.63	0.39	1.08	2.91	1.26	0.24	1.04	1.15	0.82	-0.35	-0.13
Cc1ncc(-c2ccnc(Nc3ccc(S(C)(=O)=O)cc3)n2)n1C(C)C	4.52	0.65	0.19	3.93	0.85	0.58	1.7	1.83	2.87	4.97	1.43	11.2	6.1	0.35	1.14	0.74	5.53	1.02	0.69	0.17
COc1ccc2[nH]cc(/C=C3\C(=O)Nc4ccc(NC(=O)CCN5CCCCC5)cc43)c2c1	4.5	0.79	0.56	1.22	1.19	0.34	3.45	5.49	2.41	0.9	0.69	8.06	4.33	0.72	0.68	0.6	2.98	0.74	1.1	0.33
CN(C)C[C@@H]1CCn2cc(c3ccccc32)C2=C(C(=O)NC2=O)c2cn(c3ccccc23)CCO1	-0.25	0.16	0.36	0.08	0.5	-0.45	1.85	6.19	2.42	0.73	-0.32	5.79	2.45	0.65	0.63	0.63	0.27	0.46	2.56	0.33
